In all, about 290,000 compounds went through this assay and about 11,000 (3.8%) were called active.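 The calls were made as follows: active = mean replicate inhibition above about 79%, with every replicate also reaching it (limit read from the data); inconclusive = only one of the two criteria met; inactive = mean below limit and not every replicate reaching it.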 For the sample, actives were picked, then their nearest neighbours and some compounds at random.
Molecular target: FAD-linked sulfhydryl oxidase ALR (Homo sapiens) (UniProt P55789)
Test: ALR-catalysed DTT oxidation blockers – biochemical, H2O2 detection, HRP-luminol luminescence, single point, primary screen (AID 485317)
Conditions: purified ALR, hits give high values, concentration not given here

FAD-linked sulfhydryl oxidase ALR (Homo sapiens), sequence (P55789 whole entry, looked up): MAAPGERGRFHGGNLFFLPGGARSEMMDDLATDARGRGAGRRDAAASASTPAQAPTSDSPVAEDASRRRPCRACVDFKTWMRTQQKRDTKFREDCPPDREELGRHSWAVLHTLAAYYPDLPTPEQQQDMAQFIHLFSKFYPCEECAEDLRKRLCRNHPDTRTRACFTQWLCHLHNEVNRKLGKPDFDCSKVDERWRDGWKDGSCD

Structure (SMILES)	inhibition
COc1ccc(-c2cc(C(=O)Nc3ccccc3O)c3ccccc3n2)cc1	-22.7% (inactive)
O=C(COC(=O)c1ccc(O)cc1O)c1ccc2c(c1)OCCO2	9.5% (inactive)
CN1C(=O)c2cccc3c(N)ccc(c23)C1=O	-15.1% (inactive)
CCNC(=S)N(CCc1c(C)[nH]c2ccc(C)cc12)Cc1ccco1	69.2% (inactive)
CC(C)(C)OC(=O)Nc1ccc([C@@H](NC(=O)OC(C)(C)C)C(=O)OC(C)(C)C)cc1	2.09% (inactive)
Cn1c(Cc2cccc3ccccc23)nnc1SCC(=O)N1CCN(c2cccc(Cl)c2)CC1	-3.36% (inactive)
O=C(Cc1ccc(S(=O)(=O)N2CCOCC2)s1)N1CCN(c2ccc(C(F)(F)F)cc2[N+](=O)[O-])CC1	-1.8% (inactive)
COCCCn1c(SCC(=O)Nc2ccccc2)nnc1-c1ccncc1	-6.22% (inactive)
COc1ccc(NC(=O)CN(C)C(=O)Cc2coc3cc(C)c(C)cc23)cc1	0.212% (inactive)
Oc1ccc(/C=N/NC2=NCCCCC2)c(O)c1	81.4% (active)
CCn1c(CNc2ccc(OC)cc2)nnc1SCC(=O)c1ccc(OC)cc1	98.6% (active)
COc1cc(/C=N/Nc2nc3ccccc3s2)ccc1O	46.3% (inactive)
Cc1nc2ccccn2c(=O)c1NC(=O)c1cccs1	-1.56% (inactive)
CNC(C)C#Cc1ccc2sc3cc(OC)c(OC)cc3c(=O)c2c1 (centres undefined)	-24.4% (inactive)
Cc1nc2nc(SCC(=O)Nc3cccc(F)c3)[nH]c2cc1Br	-13.2% (inactive)
Clc1ccc(Nc2nc(-c3cccs3)cs2)nc1	-1.13% (inactive)
Cc1ccc(N2C(=O)C3CC3C2=O)cc1 (centres undefined)	-2.01% (inactive)
CC(C)=C1SC(N2CCN(c3cccc(C)c3)CC2)=NC1=O	4.81% (inactive)
O=C(CSc1ncn[nH]1)N/N=C/c1ccc(F)cc1	-0.231% (inactive)
CCN(CC(=O)Nc1c(F)cccc1F)C(=O)c1ccc(-c2ccccc2)cc1	-12% (inactive)

Structure (SMILES)	inhibition
O=C(Cn1cnc2ccccc2c1=O)NNC(=O)c1ccccc1F	29.2% (inactive)
COC(=O)c1c(NC(=O)c2ccccc2F)sc2c1C(C(=O)OC)CC2 (centres undefined)	1.9% (inactive)
Cc1ccccc1Nc1nc(-c2cccnc2)cs1	11.2% (inactive)
CSc1nsc(NC(=O)Nc2ccccc2)n1	4.37% (inactive)
COCCNC(=S)N(CCc1c(C)[nH]c2ccc(C)cc12)Cc1cccnc1	90.7% (active)
COc1ccccc1OCc1nc2ccccc2s1	2.66% (inactive)
COc1ccc(Br)cc1CN(C)C(=O)C1CC(=O)N(C2CCCC2)C1 (centres undefined)	-9.84% (inactive)
Cc1cccc2c(=O)n3c(nc12)CCCCC3	-3.58% (inactive)
Cc1cccc(NC(=O)c2ccc(S(=O)(=O)N(C)CC3CCCO3)cc2)c1C (centres undefined)	-10.6% (inactive)
O=C(CSc1nnc(Nc2ccccc2)s1)Nc1cccnc1Cl	4.27% (inactive)
O=C(CSc1nc(O)c(Cc2ccccc2)c(=O)[nH]1)Nc1nc2c(s1)CCCC2	99.1% (active)
CC(C)(C)c1nnc(N/N=C/c2ccc(O)cc2)n(N)c1=O	98.8% (active)
Cc1csc(=NC(=O)c2ccccc2)n1CCO	99% (active)
O=C(CNCCC1=CCCCC1)Nc1ccccc1N1CCCCCC1	19.2% (inactive)
CCCCN(C(=O)C1CCC1)c1c(N)n(Cc2ccccc2)c(=O)[nH]c1=O	7.79% (inactive)
NC(=O)CSc1nnc(NC(=O)c2ccc3ccccc3c2)s1	-2.49% (inactive)
CCn1c(COc2ccccc2)nnc1SCC(=O)Nc1ccc2c(c1)OCCO2	-3.91% (inactive)
Cc1cc(C(C)(C)C)cc(C)c1N	-3.27% (inactive)
Cc1cccc(Nc2ccccc2C(=O)NCc2ccco2)c1C	98.6% (active)
CC1(C)C/C(=N/Nc2ccc([N+](=O)[O-])cc2[N+](=O)[O-])C(C)(C)O1	-14.3% (inactive)

Structure (SMILES)	inhibition
COc1ccc(-c2n[nH]c(C)c2-c2ccc(OC)c(OC)c2)c(O)c1	25.6% (inactive)
O=C(COc1ccccc1)Nc1cc2c3c(c1)CC(=O)N3CCC2	-6.99% (inactive)
Cc1cc(C(=O)NNC(=O)c2ccccc2O)c(C)o1	1.52% (inactive)
CC1CCCCN1C(=S)NCc1ccccc1 (centres undefined)	-1.5% (inactive)
Cc1cc(-c2n[nH]c(=S)n2/N=C/c2ccco2)n[nH]1	-0.903% (inactive)
O=C(OCC(=O)N1CCCCCC1)c1ccc(Br)c(S(=O)(=O)N2CCOCC2)c1	-8.29% (inactive)
COc1ccccc1CNC(=O)COC(=O)c1cccs1	20.2% (inactive)
Cc1ccc2c(CSc3nncs3)cc(=O)oc2c1	-0.57% (inactive)
COc1ccc(OC)c(S(=O)(=O)Nc2c(C)nn(C)c2C)c1	-0.73% (inactive)
O=C(CSCc1ccccc1Cl)NNC(=O)c1ccccc1	99.6% (active)
CC1CCN(C(=O)c2cccc(S(=O)(=O)N3CCCc4ccccc43)c2)CC1	-15.4% (inactive)
O=C(CSc1nc(-c2ccccc2)cs1)Nc1cccc([N+](=O)[O-])c1	98% (active)
CCn1c(Cc2ccc(OC)cc2)nnc1SCC(=O)Nc1ccc(N2CCOCC2)cc1	39.5% (inactive)
CCOc1ccc(-c2cc(C(=O)N/N=C/c3ccc(O)cc3)c3ccccc3n2)cc1	1.65% (inactive)
CSCC[C@H](NC(=O)N1CCn2c1nc1ccccc12)C(=O)NC1CCCCC1	98.2% (active)
Oc1c(C(c2ccco2)N2CCC3(CC2)OCCO3)sc2ncnn12 (centres undefined)	-33.4% (inactive)
CCOc1ccc(NC(=O)CSc2nc3ccccc3c(=O)n2Cc2cccs2)cc1	-4.39% (inactive)
CC[n+]1cc(C)ccc1/C=C/c1ccc(N(C)C)cc1	99.4% (active)
CC1CCN(c2c(NCc3ccc(C(=O)NCc4ccccc4)cc3)c(=O)c2=O)CC1	6.63% (inactive)

Reference: PubChem BioAssay AID485317 (Broad Institute, 2010)
